Measured values: PubChem BioAssay (NCI)
“And” between values parts separate entries of the source, which are not always exact repeats. Equal values may be shown once. This is part of a sample that, as a whole, favours compounds with a hit. Of some 83,000 tested, about 20% had one in any assay.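 Cells were grown in 96-well plates and exposed to the test compound at a single concentration for 48 hours; results are reported as percent growth, with values below 10 considered active.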

What was measured:
Test in all cases: NCI-60 one-dose screen, 48 h (100 = growth as untreated, 0 = no growth, -100 = all killed)
Settings in all cases: 10 µM unless noted
[1] = tested on: T-47D breast
[2] = tested on: BT-549 breast
[3] = tested on: MDA-MB-435 melanoma
[4] = tested on: SW-620 colon
[5] = tested on: MCF7 breast
[6] = tested on: HCT-116 colon
[7] = tested on: KM12 colon
[8] = tested on: HCC-2998 colon

Measured: growth

COc1ccc(COC=O)cc1
inactive: [1] 91.2% | [2] 110% | [3] 113% | [4] 108% | [5] 99.3% | [6] 99.1% | [7] 103%

CC(O)CCNC(c1ccccc1)C(O)c1ccccc1 (centres undefined)
inactive: [1] 99.2% | [2] 110% | [3] 112% | [4] 110% | [6] 100% | [8] 111% | [7] 114%

CSc1nc(N)c(N)c(N)n1
inactive: [1] 97.2% | [2] 101% | [3] 112% | [4] 104% | [6] 86.5% | [8] 109% | [7] 104%

NCCSSC/C=C\CSSCCN
inactive: [1] 86.4% | [2] 100% | [3] 105% | [4] 102% | [6] 94.3% | [8] 112% | [7] 102%

NCCCCCC(=O)O
inactive: [1] 101% [middle of 4 runs] | [2] 98.5% and 107% and 112% | [3] 105% [middle of 4 runs] | [4] 109% and 98.2% and 107% | [5] 105% [middle of 4 runs] | [7] 114% [middle of 4 runs]

Cc1ccc(N)cc1S(=O)(=O)O
inactive: [1] 103% and 117% | [2] 97.9% | [3] 115% and 109% | [4] 104% and 105% | [6] 103% | [8] 109% and 108% | [7] 98.7% and 104%

COc1cc2oc3cc(=O)cc4oc(-c5ccccc5)cc(c2c2c1CCC(c1ccccc1)O2)c43 (centres undefined)
inactive: [1] 55.8% | [2] 78.8% | [3] 69.2% | [4] 100% | [6] 59.7% | [7] 74.3%

OCc1cccc(F)c1
inactive: [1] 94.6% | [2] 104% | [3] 98.6% | [4] 50% | [6] 55.2% | [8] 99.4% | [7] 108%

O=[N+]([O-])c1ccc(NC2CCCCC2)nc1
inactive: [1] 102% | [2] 114% and 106% | [3] 102% and 112% | [4] 103% and 109% | [6] 108% and 101% | [8] 105% and 96.3% | [7] 111% and 103%

COc1ccc(CCl)c(C)c1OC
inactive: [1] 102% | [2] 105% | [3] 108% | [4] 101% | [5] 103% | [6] 99.6% | [7] 101%

CCOC(=O)C1=C(C)NC(C)=C(C(=O)OCC)C1
inactive: [1] 90.1% and 116% | [2] 110% and 93.7% | [3] 95.4% and 97.6% | [4] 91.9% and 96.9% | [6] 140% and 87.3% | [8] 114% and 87.1% | [7] 96.8% and 113%

CC(C)(C)OC(=O)NCCc1ccc(N)cc1
inactive: [1] 94.8% | [2] 98.1% | [3] 101% | [4] 97.6% | [6] 112% | [8] 107% | [7] 107%

CC(NC(=O)CCl)c1ccccc1 (centres undefined)
inactive: [1] 103% | [2] 95.3% | [3] 99.7% | [4] 96.4% | [6] 97.6% | [7] 105%

O=C1c2cccnc2-c2ncccc21
inactive: [1] 98.9% [100 µM] | [2] 104% [100 µM] | [3] 103% [100 µM] | [4] 109% [100 µM] | [6] 107% [100 µM] | [7] 103% [100 µM]
